Shown is part of a subset that was picked to be rich in hits.
TTR transcr act – increases transthyretin transcription. SH-SY5Y TTR promoter Gaussia luciferase, luminescence; 100% = recombinant luciferase protein wells. activation, % at 16.7 µM. 92,000 compounds, 1.3% hits;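 active = activation above the mean of all tested compounds plus 3 SD, cut at about 9.5% in these data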;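 also: cells exposed to compounds for one day before reading; 0% = median of all test compound wells on the plate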
TTR inh HuH7 – counter-screen for TTR activators: TTR transcription inhibitors in HuH7 cells; shares compounds with TTR transcr act; HuH7 TTR promoter-Gaussia luciferase reporter, luminescence; inhibition, % at 16.7 µM; 1,100 compounds, 4% hits; AID 1117279;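 active = average inhibition above the solvent-only control wells' mean plus 3 SD, cut at about 15% in these data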;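 also: 0% = cells with DMSO only and 100% = cells with inhibitor control FD; inhibitors lower well luminescence so higher value means more inhibition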
TTR act confirm – confirmation of human transthyretin transcription activators; shares compounds with TTR transcr act; SHSY5Y TTR promoter Gaussia luciferase, luminescence; 100% = purified Lucia enzyme wells, no cells; activation, % at 16.7 µM; 1,100 tested, under 10 active; AID 1117280;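 active = mean activation above a set limit taken from the earlier primary screen, cut at about 11% in these data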;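 also: 0% = DMSO-treated cells and 100% = recombinant Lucia luciferase without cells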
* marks the source's active call; other numbers are inactive results.

SMILES	TTR transcr act	others
O=C(NCC(=O)N1CCN(C(=O)c2ccco2)CC1)c1ccc(Br)cc1	-1
CC(=O)NC1(c2ccccc2)CCN(C(=O)N2CCOCC2)CC1	1
Cn1c(=O)c2c(nc(NCc3ccc4c(c3)OCO4)n2Cc2ccc(F)cc2)n(C)c1=O	-3
CCCCOCCCNC(=O)C[C@H]1C[C@@]2(C(=O)OC)C(=C[C@H](C3CCCC3)O[C@@H]2C)N(Cc2ccco2)C1=O	0
COc1ccc(Cc2nnc(-c3ccccc3)o2)cc1	-1
COc1ccc(-c2cc(C)no2)cc1S(=O)(=O)NCc1cccc(C)c1	9.8*	TTR inh HuH7=28*;TTR act confirm=-1
Cc1cc(N2CCN(C(=O)c3ccco3)CC2)n2ncc(-c3ccccc3)c2n1	0
CN1C2=NC(c3ccc4ccccc4c3)CC(=O)N2/C(=C\c2ccccc2)C1c1ccccc1C(F)(F)F (centres undefined)	1
Cc1ccc(NC(=O)OC[C@@H]2CSCCS(=O)(=O)N2)cc1	2
COC(=O)[C@]12C[C@H](CC(=O)N3CCOCC3)C(=O)N(Cc3ccco3)C1=C[C@H](C1CCCC1)O[C@@H]2C	2
CN(C)C(=O)c1ccc(Oc2ccc(C(=O)N(C)C)cc2)cc1	0
O=C(Cc1cccs1)N1CCN(S(=O)(=O)c2ccc(F)c(F)c2)CC1	10*	TTR inh HuH7=-11;TTR act confirm=1
Cc1occc1CNc1ncnc2ccc(-c3ccc4c(c3)OCO4)cc12	2
O=C(COc1ccccc1)Nc1ccc(-c2nnc(-c3ccco3)o2)cc1	19*	TTR inh HuH7=-1;TTR act confirm=-1
CCC(CC)NC(=O)O[C@H]1CC[C@@]23CCCN2C(=O)CCC[C@H]3C1	-1
NC1=NC[C@H](c2ccccc2)N1CC1CCCCC1	15*	TTR inh HuH7=-3;TTR act confirm=-1
CCN(CC)S(=O)(=O)c1ccc(NS(=O)(=O)c2ccc(OC)c([N+](=O)[O-])c2)cc1	1
CCN1CCC(NC(=O)Nc2cccc(C(F)(F)F)c2)CC1	19*	TTR inh HuH7=-14;TTR act confirm=0
Cn1c(N)c(C(=O)COC(=O)c2ccc(-c3ccccc3)cc2)c(=O)n(C)c1=O	-1
O=Nc1ccc(Br)cn1	-1
CC(C)(C)NC(=O)c1nn(Cc2ccccc2)c(=O)c2ccccc12	10*	TTR inh HuH7=-27;TTR act confirm=0
CCCC[C@H]1C2CC(OC(=O)Nc3cccc(C#N)c3)C(C2)[C@H]2CCCCN21 (some centres undefined)	-2
Cn1c(=O)cc(OCCCC(=O)Nc2cc(-c3cn[nH]c3)ccn2)c2ccccc21	1
Cn1nc(C(=O)N2CCc3ccccc32)c2ccccc2c1=O	-1
O=C(OCC#CCSc1nnc(-c2cccc3ccccc23)o1)C1CCCC1	2
SMILES	TTR transcr act	others
CN1CCC(N2CCN(C3CN(Cc4ccc(F)cc4)S(=O)(=O)C3)CC2)CC1 (centres undefined)	12*	TTR inh HuH7=-7;TTR act confirm=0
O[C@@H]1CN(CC2CCCCC2)[C@@H](c2ccccc2)C[C@H]1n1cc(C2CC2)nn1	0
O=C(OCc1ccccc1)[C@H](Cc1ccccc1)NC(=O)[C@@H]1CC=C[C@@H]2CCN(Cc3ccc(Cl)cc3)C(=O)[C@@H]21	0
COC(=O)C[C@@H]1CC[C@@H]2[C@@H](COc3ccc(NC(=O)Nc4ccc(F)cc4)cc3C(=O)N2C)O1	-2
Cc1ccc(S(=O)(=O)NNC(=O)c2sc(NS(=O)(=O)c3ccccc3)nc2C)cc1	0
COC(=O)c1cnn(-c2ccccc2)c1/C=N/NC(=S)Nc1ccccc1	11*	TTR inh HuH7=-5;TTR act confirm=-1
Clc1cccc(-c2nc3ccc(Br)cn3c2Cc2ccccc2)c1	-1
COc1cccc(CNC(=O)N2CCN(S(=O)(=O)c3ccc(Cl)cc3)CC2)c1	2
OCc1c(Cl)nc2ccccn12	2
COc1ccc(C2CC(c3cccs3)=NN2C(=S)Nc2ccccc2)cc1OC (centres undefined)	1
CN(CCCOC(=O)c1cccs1)C1CN(Cc2cn(Cc3ccccc3Cl)nn2)S(=O)(=O)C1 (centres undefined)	-1
COc1ccccc1C(=O)C1CCCN(C(=O)c2cc(CC(C)C)nc(C)n2)C1 (centres undefined)	19*	TTR inh HuH7=-15;TTR act confirm=0
CCCCn1c(SCc2c(C)noc2C)nc2cc(S(N)(=O)=O)ccc21	16*	TTR inh HuH7=-24;TTR act confirm=0
COc1ccccc1-c1nnc(SCC(=O)N2CCCC2)o1	1
O=C(c1ccccc1)n1ccc2ccc(-c3ccc4ccn(Cc5ccccc5)c4c3)cc21	1
O=C(CCCc1ccccc1)NC1CCSC1=O (centres undefined)	1
CCCCOCCCNC(=O)C[C@H]1C[C@@]2(C(=O)OC)C(=C[C@H](C(C)(C)C)O[C@@H]2C)N(Cc2ccc(Cl)cc2Cl)C1=O	0
Cc1ccc(CNC(=O)COC(=O)[C@@H]2CC(O)CN2S(=O)(=O)c2ccc3c(c2)OCCO3)cc1 (some centres undefined)	4
CN(C)C=Nc1ccc([N+](=O)[O-])c2ccccc12	1
Cc1nn2c(N3CCN(C(=O)c4ccco4)CC3)cc(C(C)(C)C)nc2c1-c1ccccc1	10*
Cc1ccc(C)c(S(=O)(=O)N2CCC3(CC2)OCCO3)c1	-1
COC(=O)[C@]12C[C@H](CC(=O)N3CCC(c4ccccc4)CC3)C(=O)N(Cc3ccccc3)C1=C[C@H](COCc1ccccc1)O[C@@H]2C	-2
COc1ccc(/C=C/C(=O)OCc2csc(-c3ccccc3)n2)cc1OC	-1
O=C(CSc1nnc(CNC(=O)c2c(F)cccc2F)o1)Nc1ccc2c(c1)OCO2	-2
COc1ccc(CNCc2cc(Cl)ccc2O)cc1	10*	TTR inh HuH7=3;TTR act confirm=0
SMILES	TTR transcr act	others
COc1cc(OC)cc(C(=O)Nc2ccccc2N2CCOCC2)c1	-1
C/C(=N\O)c1ccn(S(=O)(=O)c2ccc(Cl)cc2)c1	26*	TTR inh HuH7=-23;TTR act confirm=4
C/C(=N/NC(=O)Cc1c(C)[nH][nH]c1=O)c1ccc(O)cc1	0
CCCCNC(=O)C[C@@H]1C[C@]2(C(=O)OCC)CCC3=C2N(CCC3)C1=O	0
Cc1cc(C)cc(Oc2nc(-c3ccccc3)cc(C)c2S(C)(=O)=O)c1	3
COc1ccc(C2=Nn3c(nnc3-c3ccc(OC)cc3)SC2)cc1	-1
CCCC[C@H](C(=O)N(C)c1cccc(OC)c1)[C@@H](O)c1ccc(C(C)=O)cc1	-1
CCOC(=O)[C@]12CCCC=C1N(CCCOC)C(=O)[C@@H]2CC(=O)N1CCCC1	3
CC(C)NCCOCCOc1ccccc1F	11*	TTR inh HuH7=-9;TTR act confirm=1
COC(=O)c1cc(C#N)c(=O)[nH]c1C	0
CN(C)NC(=S)Nc1cccc(Cl)c1	1
OCc1nc2ccccc2n1CC(O)Cn1ccc2ccccc21 (centres undefined)	-5
COC(=O)[C@]12C[C@H](CC(=O)NCCCN3CCCC3=O)C(=O)N(Cc3ccco3)C1=C[C@H](COCc1ccccc1)O[C@@H]2C	6

Compound activity: PubChem BioAssay, The Scripps Research Institute Molecular Screening Center
